± gives the standard deviation.
Legend:
Settings in all cases: modulator concentration 10 µM
[1] = tested on: RAW-Dual (murine macrophage reporter line); test: NF-kB reporter (SEAP) activity fold change vs agonist alone; higher = enhanced NF-kB activity
How it was run: (§1)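 Compound reached 10 μM final in each well by pin transfer, onto RAW-Dual murine macrophage reporter cells seeded at 50 000 per well in 384-well plates. After 1 hour at 37 °C, the cells were stimulated overnight with a PRR agonist. SEAP in the supernatant was read with QUANTI-Blue at 620 nm absorbance for NF-κB, and Lucia luciferase was read with QUANTI-Luc luminescence for IRF. Each signal was turned into fold change against the mean agonist-only control on the same plate, and two replicate plates were averaged with propagated errors.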

[2] = tested on: RAW-Dual (murine macrophage reporter line); test: IRF reporter (Lucia luciferase) activity fold change vs agonist alone; higher = enhanced IRF activity
How it was run: as §1

[3] = tested on: RAW-Dual (murine macrophage reporter line); test: viability score (confluency relative to resting cells, overnight) (fraction); higher = more viable, active = viable (0.7 or more)
How it was run: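 A compound met the cutoff when both of two confluency masks exceeded 70% of resting cells. Those masks were made with IncuCyte software from IncuCyte images of RAW-Dual macrophages treated overnight at 10 μM final. This is the basis of the viability score, which is confluency relative to resting cells.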

[4] = agonist: CpG ODN 1826 0.5 ug/mL

Row | SMILES | NF-kB reporter [1, 4] | NF-kB reporter ([1]; agonist: LPS 0.1 ug/mL) | NF-kB reporter ([1]; agonist: MPLA […]) | IRF reporter ([2]; agonist: 3'3'-cGAMP 10 ug/mL) | IRF reporter ([2]; agonist: LPS 0.1 ug/mL) | IRF reporter ([2]; agonist: MPLA […]) | viability score [3]
1 | COc1ccc(C=NNC(=O)CSc2nnc(-c3ccccc3)n2-c2ccccc2)cc1OC | 1.14 ± 0.091 | 1.14 ± 0.074 | 1.09 ± 0.045 | 0.845 ± 0.059 | 0.958 ± 0.056 | 1 ± 0.076 | 0.996 (active)
2 | CC(Cc1ccc(O)c(O)c1)C(C)Cc1ccc(O)c(O)c1 (centres undefined) | 1.16 ± 0.31 | 0.645 ± 0.057 | 1.31 ± 0.094 | 0.0338 ± 0.0028 | 0.509 ± 0.062 | 0.544 ± 0.055 | 0.618 (inactive)
3 | OCC(CO)N[C@H]1C[C@](O)(CO)[C@@H](O)[C@H](O)[C@H]1O | 0.913 ± 0.054 | 0.924 ± 0.074 | 0.916 ± 0.046 | 0.908 ± 0.058 | 1.04 ± 0.065 | 0.884 ± 0.07 | 1 (active)
4 | Cc1cc(CNS(=O)(=O)Cc2ccc(C(F)(F)F)cc2)c(C)o1 | 1.01 ± 0.087 | 0.963 ± 0.076 | 0.951 ± 0.044 | 1.26 ± 0.068 | 1.34 ± 0.083 | 1.37 ± 0.23 | 0.383 (inactive)
5 | Cc1cc(C(=O)Nc2nnc(-c3ccc(F)cc3)o2)n(C)n1 | 0.915 ± 0.1 | 0.985 ± 0.084 | 1.1 ± 0.064 | 0.929 ± 0.059 | 1.18 ± 0.24 | 1.22 ± 0.5 | 0.873 (active)
6 | CCN(CC)C(=O)N1CCN(C)CC1.O=C(O)CC(O)(CC(=O)O)C(=O)O | 1.04 ± 0.19 | 0.975 ± 0.18 | 0.92 ± 0.065 | 0.895 ± 0.057 | 1.23 ± 0.23 | 1.16 ± 0.27 | 0.995 (active)
7 | CCOCCn1c(C2CCN(CCc3ccc(C(C)(C)C(=O)O)cc3)CC2)nc2ccccc21 | 1.29 ± 0.34 | 0.976 ± 0.065 | 1 ± 0.098 | 0.925 ± 0.034 | 1.08 ± 0.13 | 1.04 ± 0.13 | 0.521 (inactive)
8 | Oc1ccc(/C=C/c2cc(O)cc(O)c2)cc1 | 1.06 ± 0.16 | 1.23 ± 0.28 | 1.11 ± 0.084 | 0.695 ± 0.041 | 0.845 ± 0.13 | 0.798 ± 0.12 | 0.982 (active)
9 | CC1=CC(=O)c2ccccc2C1=O | 2.29 ± 0.12 | 1.31 ± 0.11 | 1.81 ± 0.2 | 0.357 ± 0.023 | 3.57 ± 0.25 | 1.33 ± 0.4 | 0.0798 (inactive)
10 | CCOC(=O)C1=C(C)NC(C)=C(C(=O)OCC)C1c1ccccc1/C=C/C(=O)OC(C)(C)C | 1.04 ± 0.15 | 1.14 ± 0.3 | 1.14 ± 0.26 | 0.586 ± 0.032 | 1.39 ± 0.29 | 1.15 ± 0.086 | 0.965 (active)
11 | Cc1ccccc1-c1noc(-c2cc3ccccc3oc2=O)n1 | 0.911 ± 0.25 | 0.936 ± 0.077 | 0.917 ± 0.07 | 1 ± 0.027 | 1.08 ± 0.11 | 1.21 ± 0.12 | 0.996 (active)
12 | Cc1cn([C@@H]2C[C@@H](O)[C@H](CO)O2)c(=O)[nH]c1=O | 1.12 ± 0.086 | 0.998 ± 0.054 | 1.01 ± 0.065 | 1.09 ± 0.18 | 0.886 ± 0.04 | 0.82 ± 0.15 | 1.01 (active)
13 | COCCN1C(=O)CN(C2CCN(Cc3cc(OC)cc(OC)c3)CC2)C1=O | 0.918 ± 0.047 | 1.14 ± 0.11 | 0.881 ± 0.04 | 0.979 ± 0.051 | 1.09 ± 0.12 | 1.13 ± 0.13 | 1.01 (active)
14 | O=S(=O)(Nc1ccc(-c2nc3cccnc3s2)cc1)c1cccs1 | 0.902 ± 0.23 | 0.748 ± 0.23 | 0.566 ± 0.07 | 0.783 ± 0.027 | 0.973 ± 0.37 | 0.892 ± 0.12 | 0.672 (inactive)
15 | COc1ccc(S(=O)(=O)NCc2ccnc(-c3ccncc3)c2)cc1Cl | 0.831 ± 0.098 | 1.06 ± 0.1 | 0.964 ± 0.16 | 0.388 ± 0.02 | 0.969 ± 0.07 | 1.11 ± 0.11 | 0.999 (active)
16 | CC1CCC2C(C)(C)C3CC12CCC3(C)O (centres undefined) | 1.04 ± 0.081 | 0.883 ± 0.11 | 0.965 ± 0.094 | 0.999 ± 0.052 | 1.15 ± 0.16 | 1.25 ± 0.23 | 1.05 (active)
17 | O=C(Nc1ccc(NS(=O)(=O)c2ccccc2)cc1)c1ccco1 | 1.12 ± 0.14 | 0.922 ± 0.13 | 0.998 ± 0.035 | 0.879 ± 0.14 | 0.818 ± 0.035 | 0.823 ± 0.095 | 1 (active)
18 | CCCNS(=O)(=O)Nc1ncnc(OCCOc2ncc(Br)cn2)c1-c1ccc(Br)cc1 | 0.775 ± 0.21 | 0.995 ± 0.074 | 1.16 ± 0.1 | 0.417 ± 0.047 | 0.383 ± 0.083 | 0.465 ± 0.062 | 0.953 (active)
19 | Cc1nc2ccc(Cl)cn2c(=O)c1NC(=O)c1c(F)cccc1Cl | 0.78 ± 0.034 | 1.05 ± 0.11 | 0.96 ± 0.083 | 1.05 ± 0.049 | 1.09 ± 0.25 | 1.2 ± 0.41 | 0.965 (active)
20 | Br.COc1ccc2c3c1O[C@H]1C[C@@H](O)C=C[C@@]31CCN(C)C2 | 0.95 ± 0.071 | 1.03 ± 0.052 | 0.947 ± 0.024 | 0.912 ± 0.08 | 0.995 ± 0.042 | 1.11 ± 0.14 | 1.01 (active)
21 | O=C(NCC1CCCO1)c1[nH]nnc1-c1ccc(F)cc1 (centres undefined) | 1.15 ± 0.16 | 0.996 ± 0.075 | 1.01 ± 0.05 | 0.999 ± 0.038 | 1.03 ± 0.048 | 1.1 ± 0.12 | 1 (active)
22 | Cc1ncsc1C(=O)N1CC(OCC(F)(F)F)C1 | 0.974 ± 0.11 | 0.996 ± 0.08 | 1.01 ± 0.095 | 1.08 ± 0.11 | 1.01 ± 0.09 | 0.999 ± 0.25 | 1 (active)
23 | Clc1ccccc1C=NNc1nc(-c2ccccc2)cc(-c2ccccc2)n1 | 1.15 ± 0.11 | 1.1 ± 0.073 | 1.79 ± 0.07 | 1.2 ± 0.23 | 1.04 ± 0.065 | 1.65 ± 0.29 | 1 (active)
24 | Cc1ccc(C(=O)NC(Oc2ccc3ccccc3c2)C(Br)(Br)Br)cc1 (centres undefined) | 0.799 ± 0.045 | 1.02 ± 0.092 | 0.86 ± 0.053 | 0.598 ± 0.047 | 1.51 ± 0.12 | 1.27 ± 0.14 | 0.998 (active)
25 | CN1CCN(S(=O)(=O)c2ccc(-c3ccc(S(=O)(=O)N4CCN(C)CC4)cc3)cc2)CC1 | 0.865 ± 0.048 | 1.06 ± 0.074 | 0.955 ± 0.06 | 1.04 ± 0.043 | 1.45 ± 0.15 | 1.1 ± 0.098 | 0.999 (active)
26 | Brc1ccc2ncnc(N3CCOCC3)c2c1 | 1.17 ± 0.097 | 1.39 ± 0.098 | 1.13 ± 0.05 | 0.357 ± 0.087 | 0.515 ± 0.039 | 0.592 ± 0.084 | 1 (active)
27 | COc1ccc(-n2c(=O)c3c4c(sc3n3c(SC)nnc23)CCCC4)cc1 | 1.16 ± 0.13 | 1.06 ± 0.074 | 1.14 ± 0.044 | 0.971 ± 0.18 | 0.96 ± 0.04 | 0.921 ± 0.064 | 1 (active)

Reference: the supplement of paper PMC10646978
